About 8,800 targets were measured; listed, in parts, are those with a hit and a random draw of the rest. About 0.5% of all pairs of compound and target were hits. Unmarked numbers belong to inactive results.
Legend:
Assay in all cases: log2 fold change, soluble protein after heating vs DMSO (PISA); higher = thermal stabilisation; K562 lysate, 10 uM; active = over 0.2 and 3.5 SD of the protein, either way, in both replicates (recomputed)
alvocidib = compound: CN1CC[C@H](c2c(O)cc(O)c3c(=O)cc(-c4ccccc4Cl)oc23)[C@H](O)C1 [alvocidib]
Summary of the method: (§1)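 K562 pellets were dounce-homogenised in PBS pH 7.4 with 1 mM MgCl2, and the crude extract at 1 mg/mL protein was treated with 10 μM compound for 30 min. Aliquots were heated for 3 min across 48°C-58°C, pooled, and brought to 0.5% NP-40 at 4°C; soluble protein was the supernatant after 21,000xg for 90 min. Soluble protein was quantified by TMTpro 16plex LC-MS/MS with channel sums equalised, and reported as log2 fold change in thermal stability against DMSO controls, with values from duplicates.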

Tubastatin A = compound: CN1CCc2c(c3ccccc3n2Cc2ccc(C(=O)NO)cc2)C1 [Tubastatin A]
Summary of the method: as §1

[1] = compound: CNC(=O)C1=CC=CC=C1NC2=NC(=NC=C2Cl)NC3=C(C=C(C=C3)N4CCOCC4)OC
Summary of the method: as §1

defactinib = compound: CNC(=O)c1ccc(Nc2ncc(C(F)(F)F)c(NCc3nccnc3N(C)S(C)(=O)=O)n2)cc1 [defactinib]
Summary of the method: as §1

[2] = compound: CNc1nc(-c2ccc3c(N)n[nH]c3c2)cc(N2C[C@@H](C(=O)NC3CCCCC3)CC[C@H]2C)n1
Summary of the method: as §1

encorafenib = compound: COC(=O)N[C@@H](C)CNc1nccc(-c2cn(C(C)C)nc2-c2cc(Cl)cc(NS(C)(=O)=O)c2F)n1 [encorafenib]
Summary of the method: as §1

[3] = compound: COC(=O)[C@H](CCSC)NC(=O)C1=C(C=C(C=C1)NC[C@H](CS)N)C2=CC=CC=C2
Summary of the method: as §1

alisertib = compound: COc1cc(Nc2ncc3c(n2)-c2ccc(Cl)cc2C(c2c(F)cccc2OC)=NC3)ccc1C(=O)O [alisertib]
Summary of the method: as §1

[4] = compound: COc1cc2nc(-c3cc(F)ccc3O)nc(N[C@@H]3CNC[C@H]3C(C)(C)O)c2cc1OC
Summary of the method: as §1

gefitinib = compound: COc1cc2ncnc(Nc3ccc(F)c(Cl)c3)c2cc1OCCCN1CCOCC1 [gefitinib]
Summary of the method: as §1

lapatinib = compound: CS(=O)(=O)CCNCc1ccc(-c2ccc3ncnc(Nc4ccc(OCc5cccc(F)c5)c(Cl)c4)c3c2)o1 [lapatinib]
Summary of the method: as §1

pictilisib = compound: CS(=O)(=O)N1CCN(Cc2cc3nc(-c4cccc5[nH]ncc45)nc(N4CCOCC4)c3s2)CC1 [pictilisib]
Summary of the method: as §1

crizotinib = compound: C[C@@H](Oc1cc(-c2cnn(C3CCNCC3)c2)cnc1N)c1c(Cl)ccc(F)c1Cl [crizotinib]
Summary of the method: as §1

[5] = compound: C[C@H](C1=CC=C(C=C1)C(=O)NC2=C3C=CNC3=NC=C2)N
Summary of the method: as §1

duvelisib = compound: C[C@H](Nc1ncnc2nc[nH]c12)c1cc2cccc(Cl)c2c(=O)n1-c1ccccc1 [duvelisib]
Summary of the method: as §1

gandotinib = compound: Cc1cc(Nc2cc(CN3CCOCC3)c3nc(C)c(Cc4ccc(Cl)cc4F)n3n2)n[nH]1 [gandotinib]
Summary of the method: as §1

tozasertib = compound: Cc1cc(Nc2cc(N3CCN(C)CC3)nc(Sc3ccc(NC(=O)C4CC4)cc3)n2)n[nH]1 [tozasertib]
Summary of the method: as §1

doramapimod = compound: Cc1ccc(-n2nc(C(C)(C)C)cc2NC(=O)Nc2ccc(OCCN3CCOCC3)c3ccccc23)cc1 [doramapimod]
Summary of the method: as §1

bafetinib = compound: Cc1ccc(NC(=O)c2ccc(CN3CC[C@H](N(C)C)C3)c(C(F)(F)F)c2)cc1Nc1nccc(-c2cncnc2)n1 [bafetinib]
Summary of the method: as §1

[6] = compound: Cc1cccc(CC(=O)N2CCc3c2ccc(-c2cn(C)c4ncnc(N)c24)c3F)n1
Summary of the method: as §1

UniProt Q9Y4W2, sequence (Q9Y4W2 whole entry, looked up): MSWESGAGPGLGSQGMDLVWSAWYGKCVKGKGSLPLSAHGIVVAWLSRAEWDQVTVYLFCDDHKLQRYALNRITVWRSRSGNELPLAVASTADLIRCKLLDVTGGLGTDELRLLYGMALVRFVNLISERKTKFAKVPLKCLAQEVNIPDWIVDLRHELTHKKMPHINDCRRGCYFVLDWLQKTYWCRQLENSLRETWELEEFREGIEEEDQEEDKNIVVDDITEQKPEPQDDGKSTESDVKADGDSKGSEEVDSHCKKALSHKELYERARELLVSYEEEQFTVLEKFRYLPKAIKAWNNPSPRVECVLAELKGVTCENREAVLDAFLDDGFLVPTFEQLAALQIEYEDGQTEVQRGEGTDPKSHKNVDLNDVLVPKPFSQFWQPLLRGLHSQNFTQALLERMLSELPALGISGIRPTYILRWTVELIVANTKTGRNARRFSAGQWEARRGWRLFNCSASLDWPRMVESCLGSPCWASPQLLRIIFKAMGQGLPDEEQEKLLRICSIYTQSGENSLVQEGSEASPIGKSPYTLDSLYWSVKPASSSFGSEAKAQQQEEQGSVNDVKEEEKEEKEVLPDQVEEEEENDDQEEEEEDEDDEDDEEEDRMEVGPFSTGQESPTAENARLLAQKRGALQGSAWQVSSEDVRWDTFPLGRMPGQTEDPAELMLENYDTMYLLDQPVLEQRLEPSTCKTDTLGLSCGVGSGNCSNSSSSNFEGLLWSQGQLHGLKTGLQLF
UniProt Q9BV79, sequence (Q9BV79 whole entry, looked up): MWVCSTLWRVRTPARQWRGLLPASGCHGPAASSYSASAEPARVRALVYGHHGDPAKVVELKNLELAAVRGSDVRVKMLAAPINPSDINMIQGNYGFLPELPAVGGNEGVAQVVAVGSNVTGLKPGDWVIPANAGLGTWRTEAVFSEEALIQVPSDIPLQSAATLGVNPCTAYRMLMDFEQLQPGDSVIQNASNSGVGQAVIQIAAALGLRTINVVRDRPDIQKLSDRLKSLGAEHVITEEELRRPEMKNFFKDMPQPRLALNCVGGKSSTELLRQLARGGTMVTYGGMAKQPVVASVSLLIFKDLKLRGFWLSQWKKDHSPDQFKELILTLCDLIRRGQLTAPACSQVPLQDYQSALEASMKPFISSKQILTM
UniProt Q8IW41, sequence (Q8IW41 whole entry, looked up): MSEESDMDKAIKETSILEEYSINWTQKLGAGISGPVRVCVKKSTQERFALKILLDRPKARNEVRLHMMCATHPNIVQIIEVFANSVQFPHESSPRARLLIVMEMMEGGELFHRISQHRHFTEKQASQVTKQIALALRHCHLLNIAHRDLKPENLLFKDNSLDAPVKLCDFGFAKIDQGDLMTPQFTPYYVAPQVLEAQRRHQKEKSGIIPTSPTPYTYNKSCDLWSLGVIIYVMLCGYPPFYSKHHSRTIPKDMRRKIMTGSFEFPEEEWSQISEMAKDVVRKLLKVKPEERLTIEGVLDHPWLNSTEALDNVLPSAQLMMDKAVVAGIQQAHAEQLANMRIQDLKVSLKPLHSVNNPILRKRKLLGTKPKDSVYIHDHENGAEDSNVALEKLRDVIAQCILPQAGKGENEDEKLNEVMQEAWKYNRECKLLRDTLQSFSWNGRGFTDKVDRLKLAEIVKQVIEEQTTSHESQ
UniProt Q14807, sequence (Q14807 whole entry, looked up): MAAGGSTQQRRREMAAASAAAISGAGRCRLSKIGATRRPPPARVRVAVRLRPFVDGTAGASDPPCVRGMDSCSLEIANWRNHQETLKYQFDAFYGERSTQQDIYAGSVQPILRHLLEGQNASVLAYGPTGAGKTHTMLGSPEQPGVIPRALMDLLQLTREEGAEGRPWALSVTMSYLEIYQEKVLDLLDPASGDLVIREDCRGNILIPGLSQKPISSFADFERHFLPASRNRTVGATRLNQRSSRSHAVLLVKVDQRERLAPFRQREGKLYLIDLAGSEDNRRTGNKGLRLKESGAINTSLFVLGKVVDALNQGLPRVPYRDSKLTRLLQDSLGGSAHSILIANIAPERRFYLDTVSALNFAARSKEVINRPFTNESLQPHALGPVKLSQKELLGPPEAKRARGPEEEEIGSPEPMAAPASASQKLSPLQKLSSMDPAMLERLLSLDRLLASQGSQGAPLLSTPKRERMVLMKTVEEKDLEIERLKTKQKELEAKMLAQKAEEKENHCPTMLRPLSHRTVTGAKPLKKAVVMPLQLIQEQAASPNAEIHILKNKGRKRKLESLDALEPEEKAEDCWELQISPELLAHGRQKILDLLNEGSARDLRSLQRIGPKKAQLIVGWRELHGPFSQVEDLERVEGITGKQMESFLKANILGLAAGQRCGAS
UniProt Q9BW19, sequence (Q9BW19 whole entry, looked up): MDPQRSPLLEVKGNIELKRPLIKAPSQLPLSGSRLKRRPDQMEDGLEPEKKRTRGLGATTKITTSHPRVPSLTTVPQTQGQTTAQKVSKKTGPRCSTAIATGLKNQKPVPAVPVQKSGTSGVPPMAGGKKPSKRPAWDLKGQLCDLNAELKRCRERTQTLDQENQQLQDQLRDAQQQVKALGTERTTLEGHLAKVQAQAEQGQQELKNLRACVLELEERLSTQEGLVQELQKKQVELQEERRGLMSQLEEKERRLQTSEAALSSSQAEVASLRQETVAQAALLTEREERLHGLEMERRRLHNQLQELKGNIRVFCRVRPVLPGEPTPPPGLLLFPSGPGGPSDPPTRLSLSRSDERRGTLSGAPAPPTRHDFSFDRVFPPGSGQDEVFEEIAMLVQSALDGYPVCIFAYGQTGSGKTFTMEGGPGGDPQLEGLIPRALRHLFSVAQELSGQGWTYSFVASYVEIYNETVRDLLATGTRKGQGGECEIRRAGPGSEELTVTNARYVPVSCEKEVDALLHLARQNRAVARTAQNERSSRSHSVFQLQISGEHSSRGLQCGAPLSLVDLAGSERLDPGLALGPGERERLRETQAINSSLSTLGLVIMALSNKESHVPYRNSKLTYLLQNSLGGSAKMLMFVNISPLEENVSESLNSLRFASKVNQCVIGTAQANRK
UniProt Q8N4N3, sequence (Q8N4N3 whole entry, looked up): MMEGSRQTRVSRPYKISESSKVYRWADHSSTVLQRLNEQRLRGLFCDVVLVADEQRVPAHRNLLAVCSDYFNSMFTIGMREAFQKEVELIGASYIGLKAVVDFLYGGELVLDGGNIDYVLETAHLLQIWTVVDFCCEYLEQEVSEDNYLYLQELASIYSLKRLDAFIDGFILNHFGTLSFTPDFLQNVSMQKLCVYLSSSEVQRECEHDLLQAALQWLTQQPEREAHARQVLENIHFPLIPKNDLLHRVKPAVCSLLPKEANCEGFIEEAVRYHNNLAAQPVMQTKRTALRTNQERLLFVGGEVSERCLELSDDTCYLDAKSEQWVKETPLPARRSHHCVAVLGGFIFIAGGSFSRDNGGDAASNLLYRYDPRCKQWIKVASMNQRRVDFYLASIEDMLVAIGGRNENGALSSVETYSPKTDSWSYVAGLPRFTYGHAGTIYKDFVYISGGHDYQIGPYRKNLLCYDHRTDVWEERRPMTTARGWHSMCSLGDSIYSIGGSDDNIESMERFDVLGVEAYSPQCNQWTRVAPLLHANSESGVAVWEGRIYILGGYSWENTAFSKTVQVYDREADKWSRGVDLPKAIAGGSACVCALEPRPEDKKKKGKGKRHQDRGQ
UniProt Q07866, sequence (Q07866 whole entry, looked up): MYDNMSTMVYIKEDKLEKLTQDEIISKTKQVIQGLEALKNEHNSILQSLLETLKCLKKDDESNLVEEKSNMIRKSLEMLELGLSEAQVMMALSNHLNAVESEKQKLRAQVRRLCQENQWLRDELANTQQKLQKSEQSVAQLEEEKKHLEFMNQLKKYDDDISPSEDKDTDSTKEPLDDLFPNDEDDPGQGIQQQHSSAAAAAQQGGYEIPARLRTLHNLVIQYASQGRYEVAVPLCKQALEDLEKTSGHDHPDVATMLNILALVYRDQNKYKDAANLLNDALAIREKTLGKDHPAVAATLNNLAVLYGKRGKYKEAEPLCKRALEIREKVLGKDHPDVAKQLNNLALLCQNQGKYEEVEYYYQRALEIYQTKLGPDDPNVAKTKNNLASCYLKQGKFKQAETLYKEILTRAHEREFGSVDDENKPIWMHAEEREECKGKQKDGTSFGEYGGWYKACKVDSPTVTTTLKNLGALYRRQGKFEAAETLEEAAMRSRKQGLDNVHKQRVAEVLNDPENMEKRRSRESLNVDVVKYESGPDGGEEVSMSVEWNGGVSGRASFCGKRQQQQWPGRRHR
UniProt P36507, sequence (P36507 whole entry, looked up): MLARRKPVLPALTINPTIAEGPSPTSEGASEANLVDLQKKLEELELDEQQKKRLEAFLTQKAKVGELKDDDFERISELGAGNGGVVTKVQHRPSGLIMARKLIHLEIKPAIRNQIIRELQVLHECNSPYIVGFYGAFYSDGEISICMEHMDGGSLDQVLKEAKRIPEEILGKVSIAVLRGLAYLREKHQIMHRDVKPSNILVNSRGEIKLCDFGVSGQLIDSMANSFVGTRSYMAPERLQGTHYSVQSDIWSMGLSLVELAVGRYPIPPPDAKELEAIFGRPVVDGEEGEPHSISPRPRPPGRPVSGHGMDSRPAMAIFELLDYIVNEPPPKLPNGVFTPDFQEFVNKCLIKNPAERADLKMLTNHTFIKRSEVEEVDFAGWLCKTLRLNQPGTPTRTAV
UniProt Q96G25, sequence (Q96G25 whole entry, looked up): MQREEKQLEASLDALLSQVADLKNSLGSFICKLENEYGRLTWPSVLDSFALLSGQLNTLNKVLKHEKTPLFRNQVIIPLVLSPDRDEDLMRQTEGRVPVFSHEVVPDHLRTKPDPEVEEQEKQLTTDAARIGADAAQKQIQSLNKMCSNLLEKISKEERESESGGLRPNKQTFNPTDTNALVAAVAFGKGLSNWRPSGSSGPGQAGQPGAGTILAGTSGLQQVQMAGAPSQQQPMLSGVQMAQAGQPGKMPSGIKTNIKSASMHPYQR

| Target | log2 fold change (alvocidib) | log2 fold change (Tubastatin A) | log2 fold change [1] | log2 fold change (defactinib) | log2 fold change [2] | log2 fold change (encorafenib) | log2 fold change [3] | log2 fold change (alisertib) | log2 fold change [4] | log2 fold change (gefitinib) | log2 fold change (lapatinib) | log2 fold change (pictilisib) | log2 fold change (crizotinib) | log2 fold change [5] | log2 fold change (duvelisib) | log2 fold change (gandotinib) | log2 fold change (tozasertib) | log2 fold change (doramapimod) | log2 fold change (bafetinib) | log2 fold change [6] |
| --- | --- | --- | --- | --- | --- | --- | --- | --- | --- | --- | --- | --- | --- | --- | --- | --- | --- | --- | --- | --- |
| LAS1L (UniProt Q9Y4W2) | -0.015 | -0.127 | -0.024 | -0.02 | 0.016 | -0.04 | 0.06 | -0.011 | 0.01 | -0.013 | -0.004 | -0.033 | -0.05 | -0.051 | -0.003 | 0.017 | 0.043 | 0.011 | -0.004 | 0.233 (active) |
| KIFC1 (UniProt Q9BW19) | -0.022 | -0.15 | -0.013 | -0.003 | 0.024 | -0.03 | 0.14 | 0.011 | 0.008 | -0.01 | -0.021 | -0.013 | -0.019 | -0.016 | -0.003 | -0.05 | 0.047 | 0.021 | -0.027 | 0.031 |
| MAPKAPK5 (UniProt Q8IW41) | 0.055 | 0 | 0.006 | 0.003 | -0.089 | -0.074 | -0.125 | -0.006 | 0.01 | 0.019 | 0.05 | -0.008 | -0.085 | 0.111 | 0.04 | -0.07 | -0.004 | 0.015 | 0.019 | -0.053 |
| LAP3 (UniProt P28838) | -0.249 | 0.082 | 0.069 | -0.063 | 0.191 | 0.006 | 0.004 | -0.02 | 0.038 | -0.004 | -0.021 | 0.003 | -0.102 | -0.531 (active) | 0.034 | 0.385 (active) | -0.126 | 0.02 | 0.014 | 0.331 (active) |
| MED8 isoform 2 (UniProt Q96G25) | 0.026 | -0.048 | 0.023 | -0.009 | 0.045 | 0.056 | -0.113 | -0.07 | 0.059 | -0.038 | 0.005 | -0.051 | 0.014 | 0.269 (active) | 0.023 | -0.026 | 0.047 | 0.069 | -0.031 | -0.044 |
| LLGL1 (UniProt Q15334) | 0.026 | -0.105 | 0.032 | -0.013 | -0.034 | 0.052 | 0.108 | -0.032 | 0.121 | -0.065 | -0.005 | -0.058 | -0.025 | 0.263 (active) | 0.096 | -0.011 | 0.054 | 0.006 | -0.104 | -0.019 |
| LRWD1 (UniProt Q9UFC0) | 0.027 | -0.2 | -0.049 | 0.059 | -0.051 | 0.01 | 0.11 | -0.001 | 0.017 | -0.024 | -0.026 | -0.049 | -0.199 | -0.011 | 0 | -0.102 | -0.007 | 0.029 | -0.082 | 0.019 |
| MAPK3 (UniProt P27361) | 0.018 | 0.037 | 0.29 (active) | 0.061 | 0.079 | -0.035 | 0.05 | -0.028 | 0.052 | -0.018 | -0.028 | 0 | -0.01 | -0.021 | -0.01 | 0.089 | -0.038 | -0.023 | 0.021 | -0.043 |
| MAP2K2 (UniProt P36507) | 0.022 | -0.026 | 0.198 | 0.036 | 0.015 | -0.046 | -0.006 | -0.013 | 0.009 | -0.013 | -0.048 | 0.015 | 0.039 | 0.207 | 0.012 | -0.065 | 0.282 | -0.058 | -0.063 | -0.015 |
| MIPEP (UniProt Q99797) | 0.027 | 0.011 | -0.03 | 0.025 | -0.067 | -0.012 | 0.154 | -0.038 | -0.009 | -0.007 | -0.013 | -0.031 | 0.041 | -0.004 | -0.022 | -0.049 | 0.072 | -0.059 | 0.016 | 0.04 |
| KPNA2 (UniProt P52292) | 0.018 | -0.083 | -0.012 | 0.012 | -0.013 | -0.005 | 0.122 | 0.008 | -0.017 | 0.003 | -0.016 | 0.024 | -0.063 | -0.001 | 0.011 | -0.066 | 0.017 | 0.003 | -0.028 | 0.05 |
| KLHL36 (UniProt Q8N4N3) | 0.046 | 0.04 | -0.032 | 0.039 | 0.017 | 0.031 | -0.078 | 0.032 | -0.009 | -0.074 | -0.045 | -0.006 | 0.021 | -0.075 | -0.02 | -0.013 | 0.014 | -0.129 | 0.022 | -0.052 |
| MICB, A0A140T979 | 0.01 | -0.005 | -0.09 | 0.021 | 0.084 | -0.027 | -0.506 (active) | -0.043 | 0.804 (active) | -0.012 | -0.169 | -0.074 | -0.067 | -0.042 | 0.052 | 0.011 | -0.177 | -0.003 | -0.001 | 0.027 |
| KLC1 isoform 6 (UniProt Q07866) | -0.015 | -0.038 | 0.02 | -0.003 | -0.018 | 0.002 | 0.002 | 0.002 | 0.014 | -0.009 | -0.011 | -0.001 | 0 | -0.009 | -0.031 | -0.073 | -0.004 | 0.026 | -0.008 | 0.005 |
| MECR (UniProt Q9BV79) | 0.018 | 0.014 | 0.01 | 0.007 | 0.053 | -0.06 | 0.049 | 0 | 0.04 | -0.011 | -0.028 | -0.038 | 0.007 | -0.11 | 0.007 | 0.045 | 0.007 | 0.02 | -0.005 | 0.013 |
| KIF22 (UniProt Q14807) | -0.121 | 0.099 | -0.059 | 0.175 | 0.137 | 0.012 | -0.017 | 0.011 | 0.171 | -0.013 | -0.149 | -0.07 | -0.29 | -0.201 | -0.02 | 0.238 | -0.043 | -0.009 | -0.068 | 0.33 |
